The nature of assay [1]: Her2 expression decrease, cell viability multiplex – SKBR3 breast tumor cells, AlphaScreen, ATP viability, primary screen (AID 461;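 active = Her2 level under about 52% in both replicate screens, with viability over 70% of control, limit read from the data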;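 as to Her2 level: lower value means less Her2 protein in the cells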;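 as to viability: percent of carrier control wells set as 100% viability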). Particulars: SKBR3 Her2 protein level, 18-24 h, measured here: SKBR3 viability, ATP luminescence, at 10 µM. (In Alpha technology, singlet oxygen from a donor bead excites a nearby acceptor bead.)
Assay [2] has as its target Receptor tyrosine-protein kinase erbB-2 (Homo sapiens) (UniProt P04626). Described as above. The conditions noted are these: 18-24 h, at 10 µM, stronger effect = lower value.
Assay [3] can be described thus: reduced viability of SK-BR-3 breast cancer cells – cell-based, 24 h, human, pilot screen (AID 572;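 active = viability at or below 10% of carrier control in both of two separate runs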;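 also: compound exposure lasted between 18 and 24 h rather than exactly 24 h; 100% = carrier-treated control wells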). Particulars: SK-BR-3 viability, CellTiter-Glo luminescence, at 10 µM, stronger effect = lower value.
Assay [4] can be described thus: HUVEC growth inhibition – cell-based, human, primary screen (AID 575;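 active = viability at or below 30% in both replicate assays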;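 also: 100% = median of untreated cell wells with 0.1% DMSO on each plate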). The conditions noted are these: HUVEC proliferation, CellTiter-Glo luminescence, 72 h; at 10 µM; stronger effect = lower value.
Assay [5] is described as follows: H69AR cell proliferation blockers – human, duplicate replicates, primary screen (AID 580).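 Also: 100% = mean luminescence of untreated wells and 0% = no signal.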 The conditions noted are these: H69AR lung tumor cells viability, ATP luminescence, 72 h; at 10 µM; stronger effect = lower value.
Assay [6] can be described thus: MRP1 drug-resistance reversers in H69AR cells – cell-based, doxorubicin co-treatment, pilot screen (AID 601;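 active = viability loss from added drug above about 55%, and viability with drug at most 40%, in both replicates, limit read from the data, passing the limit was not always enough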). The conditions noted are these: CellTiter-Glo, 72 h, at 10 µM; for differential viability (reversal): stronger effect = higher value. In general terms: ATP-based viability assays read luminescence as a measure of living cells.
A short description of assay [7]: yeast transport mutant growth inhibition pilot in 384-well plates, post-Golgi transport modulator project (AID 636; in the data active = inhibition above about 31%). Particulars: absorbance 615 nm, about 18 h, stronger effect = higher value.
Assay [8] is described as follows: growth suppression of yeast trafficking mutant, preliminary HTS, modulators of trafficking downstream of Golgi apparatus project, 1536-format plate, OD 615 nm (AID 637; in the data active = inhibition above about 30%). Particulars: yeast transport mutant growth, absorbance 615 nm, 18 h; stronger effect = higher value.
Assay [9] is described as follows: S. cerevisiae growth inhibition in permissive medium (OD615), pilot counter-assay for S. cerevisiae lifespan shortening project, permissive growth control (AID 705;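 active = growth inhibition above 25% in both replicates, a cutoff set 3 SD above the mean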). The conditions noted are these: OD615, 24 h, at 10 µM, stronger effect = higher value.
Assay [10] can be described thus: S. cerevisiae growth inhibition in restrictive medium, OD615, pilot screen, restrictive growth control, yeast lifespan reduction project (AID 706;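 active = growth inhibition above a set limit, 3 SD over mean compound inhibition, in both replicates, cut at about 43% in these data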;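 also: modified DeaD lifespan yeast strain shifted to restrictive glucose medium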). The conditions noted are these: OD615, 48 h, at 10 µM, stronger effect = higher value.
A short description of assay [11]: doxorubicin toxicity protection in MRP-1 cells – H69AR cells, CellTiter-Glo, duplicate, MRP-1 activator project, pilot screen (AID 807;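 active = viability increase at or above a cutoff of the median across tested compounds plus 3 SD, cut at about 8.5% in these data, passing the limit was not always enough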;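 also: compound pretreatment 18-22 h then 72 h combined with doxorubicin; 0% = doxorubicin alone and 100% = vehicle without doxorubicin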). The conditions noted are these: H69AR viability with doxorubicin, CellTiter-Glo luminescence; at 10 µM; stronger effect = higher value.
A short description of assay [12]: viability of HCT116 without oncogenic beta-catenin – human colon tumor cells, pilot screen (AID 823;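 active = cell viability at or below a set limit in both duplicate runs, the limit being the all-compound median minus 4 SD, cut at about 23% in these data, passing the limit was not always enough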;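 also: 0% = wells killed by 20 µM Hyamine and 100% = untreated DMSO cell wells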). Particulars: HCT116 beta-catenin knockout viability, CellTiter-Glo, 60 h; at 10 µM; stronger effect = lower value.
Assay [13] is described as follows: viability of PTEN-null HCT116 cells – cell-based, HCT116 clonal line, CellTiter-Glo, pilot screen (AID 824;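 active = viability at or below 27.92% in each of two runs, the all-compound median minus 4 SD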;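 also: 0% = 20 µM Hyamine control and 100% = vehicle cell control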). The conditions noted are these: HCT116 PTEN-deleted viability, 60 h, at 10 µM, stronger effect = lower value.
Assay [14] can be described thus: RAM pathway blockade in budding yeast – dse1pr::URA3 reporter, 5-FOA selection, pilot screen (AID 869;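 active = inhibition over a set limit, the all-compound mean plus 3 SD, in both replicate runs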;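 also: 0% = DMSO wells with no growth and 100% = 10 µM 1-NA-PP1 with full growth; RAM network block rescues cells from 5-FOA so hits raise OD615 growth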). The conditions noted are these: S. cerevisiae dse1pr::URA3 5-FOA growth, OD615, 2 d; at 10 µM; stronger effect = higher value; strain carries analog-sensitive mutant Cbk1 kinase.
Assay [15] can be described thus: RAM signaling pathway blockade in yeast – S. cerevisiae, Pdr1DBD-CYC8 efflux-inhibited sensitized strain, primary screen (AID 1298;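 active = RAM network inhibition above 8.4% in each of two replicates, 3 SD over the compound average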;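 also: 0% = DMSO untreated cells without growth and 100% = 10 µM 1-NA-PP1 full growth; higher means more yeast growth rescued from 5-FOA killing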). The conditions noted are these: S. cerevisiae cbk1-as DSE1-URA3 strain, 5-FOA growth OD615, 2 d; at 50 µM; stronger effect = higher value.
The mark [16] stands for this setting: H69AR cells + 2 uM doxorubicin, measured here: viability with 2 uM doxorubicin, stronger effect = lower value.
The mark [17] stands for this setting: H69AR cells, compound alone cytotoxicity.

The structures appear in SMILES notation. Inconclusive results are not listed. The source made the active and inactive calls.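 The calls were made as follows, unless noted: active = viability at or under a set limit in both replicates, limit being median viability minus 3 SD (cut at about 48% in these data, passing the limit was not always enough); inconclusive = at or under the limit in just one replicate; inactive = at or above the limit in both replicates.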

Five compounds from PubChem BioAssay can be followed below.

The viability is a read-out of living cells in per cent, often relative to untreated cells. The inhibition is the change of the read-out against control, counted positive when it falls.

Receptor tyrosine-protein kinase erbB-2 (Homo sapiens), sequence (P04626 whole entry, looked up): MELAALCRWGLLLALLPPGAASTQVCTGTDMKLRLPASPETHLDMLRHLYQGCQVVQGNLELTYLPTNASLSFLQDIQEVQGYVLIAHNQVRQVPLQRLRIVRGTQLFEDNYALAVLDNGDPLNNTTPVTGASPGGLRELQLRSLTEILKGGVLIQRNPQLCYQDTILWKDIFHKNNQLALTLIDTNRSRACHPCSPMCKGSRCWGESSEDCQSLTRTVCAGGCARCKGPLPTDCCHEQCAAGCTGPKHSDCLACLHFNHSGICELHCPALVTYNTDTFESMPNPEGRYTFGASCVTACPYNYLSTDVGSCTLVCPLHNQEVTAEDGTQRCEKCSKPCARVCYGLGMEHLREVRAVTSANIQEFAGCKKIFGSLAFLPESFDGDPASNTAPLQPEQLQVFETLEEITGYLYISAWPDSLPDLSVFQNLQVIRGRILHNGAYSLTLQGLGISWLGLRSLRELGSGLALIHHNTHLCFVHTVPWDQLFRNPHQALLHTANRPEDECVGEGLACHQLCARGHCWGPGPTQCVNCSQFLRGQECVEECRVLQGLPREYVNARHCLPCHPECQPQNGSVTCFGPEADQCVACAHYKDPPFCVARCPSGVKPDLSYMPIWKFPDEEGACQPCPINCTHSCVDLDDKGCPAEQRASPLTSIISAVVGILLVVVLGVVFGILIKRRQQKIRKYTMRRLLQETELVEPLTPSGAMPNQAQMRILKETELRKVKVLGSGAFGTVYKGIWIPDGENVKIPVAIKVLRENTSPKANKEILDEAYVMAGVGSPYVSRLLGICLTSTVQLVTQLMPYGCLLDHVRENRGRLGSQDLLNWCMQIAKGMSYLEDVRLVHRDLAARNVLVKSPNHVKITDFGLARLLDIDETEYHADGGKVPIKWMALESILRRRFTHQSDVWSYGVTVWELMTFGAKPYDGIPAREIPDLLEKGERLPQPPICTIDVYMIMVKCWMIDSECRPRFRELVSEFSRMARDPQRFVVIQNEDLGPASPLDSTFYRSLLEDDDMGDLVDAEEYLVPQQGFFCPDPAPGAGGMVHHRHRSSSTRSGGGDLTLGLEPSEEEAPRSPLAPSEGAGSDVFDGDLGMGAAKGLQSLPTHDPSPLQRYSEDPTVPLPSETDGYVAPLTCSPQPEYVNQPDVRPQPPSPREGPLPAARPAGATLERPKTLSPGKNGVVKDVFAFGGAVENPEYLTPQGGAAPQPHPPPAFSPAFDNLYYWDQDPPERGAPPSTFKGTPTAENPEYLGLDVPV

With `Clc1ccc(Nc2ncnc3c2cnn3-c2ccccc2)cc1`, the viability in assay [1] is 116%; in assay [3], 116% (inactive); in assay [4] it was 86% (inactive); in [5] it was 78.7% (inactive); in assay [6] (setting [16]), 71.4%; in assay [6] (setting [17]), 78.7%. Also, the viability is 81.7% (inactive) in assay [12] and 74.8% (inactive) in assay [13]. In addition, in assay [2], the Her2 level was 90.5% (inactive). In addition, the differential viability (reversal) in [6] (H69AR cells + 2 uM doxorubicin) was 7.29% (inactive). Moreover, the values for the inhibition in assay [7], in [8] and in assay [14] were -4% (inactive), 0% (inactive) and 0.855% (inactive), respectively. Besides, the growth inhibition in assay [9] was -10.8% (inactive); in assay [10], -13.1% (inactive). In addition, in assay [11], the viability increase is -2.81% (inactive). The RAM network inhibition in [15] was -0.47% (inactive).

On to `CC1=C(C(=O)OC(C)C)C(c2cccc(F)c2)n2ncnc2N1` (stereo not given), for which the viability in assay [1] is 103%; in assay [3], 103% (inactive); in assay [4], 101% (inactive); in [5] it was 90.7% (inactive); in assay [6] (setting [16]), 91.7%; in assay [6] (setting [17]) it was 90.7%. Further, the figures for the viability in [12] and in assay [13] were 103% (inactive) and 100% (inactive), respectively. Also, in assay [2], the Her2 level was 112% (inactive). Further, the differential viability (reversal) in assay [6] (H69AR cells + 2 uM doxorubicin) is -1.02% (inactive). In addition, the inhibition in assay [7] is 0.27% (inactive); in assay [8], 3.83% (inactive); in assay [14], 1.74% (inactive). The growth inhibition was -7.79% (inactive) in assay [9] and -4.85% (inactive) in assay [10]. Further, the viability increase in [11] is 0.62% (inactive). Further, the RAM network inhibition in assay [15] was 5.32% (inactive).

As to `CCN(CCCNS(=O)(=O)c1ccc2c(c1)oc(=O)n2C)c1cccc(C)c1`, the viability is 88% in assay [1]; 88% (inactive) in assay [3]; 106% (inactive) in assay [4]; 90.1% (inactive) in assay [5]; 84.5% in assay [6] (setting [16]); 90.1% in assay [6] (setting [17]). For the same compound, the figures for the viability in [12] and in [13] were 87.2% (inactive) and 89.5% (inactive), respectively. In addition, in assay [2], the Her2 level is 100% (inactive). The differential viability (reversal) in assay [6] (H69AR cells + 2 uM doxorubicin) is 5.6% (inactive). Also, the inhibition in assay [7] was -0.38% (inactive); in [8], 1.33% (inactive); in [14], 0.695% (inactive). Besides, the growth inhibition was -12% (inactive) in [9] and -10.2% (inactive) in [10]. In addition, the viability increase in assay [11] was -3.21% (inactive). Moreover, the RAM network inhibition in assay [15] was 7.59% (inactive).

For the compound `Cc1ccc(-c2noc(CN3CCN(c4ccccc4F)CC3)n2)cc1`, the viability in assay [1] is 89.5%; in assay [3], 89.5% (inactive); in assay [4], 121% (inactive); in [5] it was 92.5% (inactive); in [6] (setting [16]), 95.5%; in assay [6] (setting [17]), 92.5%. For the same compound, the viability in assay [12] was 93.3% (inactive); in [13], 92.4% (inactive). The Her2 level in assay [2] is 95.5% (inactive). Besides, the differential viability (reversal) in [6] (H69AR cells + 2 uM doxorubicin) is -3.02% (inactive). Besides, the inhibition is 1.87% (inactive) in [7], -1.5% (inactive) in [8] and -0.38% (inactive) in assay [14]. Further, the growth inhibition is 1.99% (inactive) in assay [9] and -1.21% (inactive) in [10]. Further, the viability increase in assay [11] is -2.06% (inactive). Further, in assay [15], the RAM network inhibition was 3.79% (inactive).

Regarding `COc1ccc2c(c1OC)C(=O)OC2CC(=O)c1ccc(O)cc1` (stereo not given), the viability in assay [1] was 100%; in [3], 100% (inactive); in assay [4] it was 106% (inactive); in assay [5] it was 87.3% (inactive); in assay [6] (setting [16]), 90.4%; in assay [6] (setting [17]), 87.3%. The values for the viability in assay [12] and in assay [13] were 102% (inactive) and 107% (inactive), respectively. For the same compound, in [2], the Her2 level was 111% (inactive). Further, the differential viability (reversal) in [6] (H69AR cells + 2 uM doxorubicin) is -3.06% (inactive). Also, the inhibition was 1.3% (inactive) in [7], -4.17% (inactive) in assay [8] and 0.365% (inactive) in assay [14]. Also, the growth inhibition in assay [9] was -11.6% (inactive); in assay [10] it was -10.6% (inactive). Also, the viability increase in [11] is -0.29% (inactive). In addition, in assay [15], the RAM network inhibition was 4.28% (inactive).
